# Assay outcomes as filed in PubChem.
# Shown is part of a subset that was picked to be rich in hits.
# HePTP inh: inhibitors of human HePTP phosphatase, primary screen, biochemical, absorbance, leukemia target; recombinant HePTP phosphatase activity, OD absorbance; inhibition, % at 20 µM; hit rate 0.64% among 110,000; AID 521, 2006; in the data active = inhibition above about 50%;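 note: plate controls were vehicle for no effect and reference inhibitor for full effect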
# Target sequence (P35236 whole entry, looked up): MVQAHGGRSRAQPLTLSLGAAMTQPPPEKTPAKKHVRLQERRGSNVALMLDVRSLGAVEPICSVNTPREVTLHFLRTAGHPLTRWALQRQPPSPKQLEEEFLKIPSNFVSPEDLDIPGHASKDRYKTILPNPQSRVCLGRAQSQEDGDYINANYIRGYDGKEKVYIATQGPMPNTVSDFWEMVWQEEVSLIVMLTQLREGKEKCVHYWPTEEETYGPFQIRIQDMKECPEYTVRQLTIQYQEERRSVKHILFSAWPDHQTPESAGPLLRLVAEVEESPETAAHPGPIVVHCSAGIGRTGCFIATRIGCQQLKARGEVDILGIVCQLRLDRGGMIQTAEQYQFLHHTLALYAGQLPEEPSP
# D1 mod: D1 CRE-luciferase signal change, two-sided – cell-based, HEK293 D1, dopamine EC30, D1 allosteric modulator project, primary screen | dopamine EC30 potentiation; actives deviate in either direction | B-score at 10 µM | hit rate 5.9% among 58,000 | AID 641, 2007;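 active = luminescence count or its row- and column-corrected plate score outside the 99.7% band of the plate's sample wells, on either side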
# PLAP activator: PLAP enzyme activators, biochemical, luminescence, HTS; Alkaline phosphatase, placental type (Homo sapiens), P05187; purified PLAP enzyme, luminescent substrate read-out; hits give high values; activation fold at 20 µM; hit rate 1.2% among 96,000; AID 696, 2007; in the data active = activation fold above about 2
# Calb biofilm kill: clotrimazole potentiators killing Candida biofilms, primary screen, with clotrimazole, Alamar Blue. C. albicans biofilm + clotrimazole. inhibition, % at 6 µM. hit rate 0.14% among 85,000. AID 834, 2007;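 active = inhibition above 20%; inactive = inhibition below 20%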;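 note: preformed 24 hr biofilms exposed to compound for 48 hr; 0% = biofilm without compound and 100% = blank killed by clotrimazole plus chlorhexidine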
# TNAP act mid DEA: human TNAP enzyme activators, primary screen, biochemical, luminescent, intermediate phosphate acceptor level; Alkaline phosphatase, tissue-nonspecific isozyme (Homo sapiens), P05186; purified TNAP, CDP-star luminescence, 100 mM DEA, 30 min; hits give high values; scale: 0 levamisole-inhibited, 1 vehicle-only enzyme; activation factor at 20 µM; 64,000 tested, under 10 active; AID 813, 2007;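 active = activation factor of at least 2 at 20 µM, relative to controls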
# DAT uptake mod: changed hDAT dopamine uptake under cocaine IC80, either direction, primary screen, cocaine antagonist project, cell-based, LLC-PK1 hDAT, [14C]-dopamine uptake, MLSMR; AID 449768, 2010; B-score at 10 µM; LLC-PK1 hDAT cells, [14C]-dopamine uptake with cocaine IC80; actives deviate in either direction; Sodium-dependent dopamine transporter (Homo sapiens), Q01959; hit rate 1.3% among 110,000;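 active = Z score or B-score, a plate-position-corrected score, falls beyond the plate's 99.7% confidence bounds, in either direction; inactive = both scores lie inside the 99.7% bounds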;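 note: scored against the spread of the other compound wells on the same plate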
# D1 mod confirm: D1 receptor positive allosteric modulators, retest, confirmation, cell-based, HEK293 D1, CRE-luciferase, duplicate; shares compounds with D1 mod; dopamine EC30 potentiation; hits give high values; luminescence at 10 µM; hit rate 88% among 2,200;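 active = luminescence in either of two replicates above the same-plate mean plus 3 SD of the low-dose dopamine control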
# D1 ag no DA: D1 receptor agonism without dopamine, confirmation, mechanism study for D1 allosteric modulator project, cell-based, HEK293 D1, CRE-luciferase, secondary assay 1 | hit rate 0.8% among 1,900 | shares compounds with D1 mod | luminescence, no dopamine; hits give high values | AID 646, 2007 | luminescence at 10 µM; in the data active = luminescence above about 3900
# Isoprot counter: alters isoproterenol CRE-luciferase response in HEK293 cells | shares compounds with D1 mod | HEK293 D1 CRE-luciferase, isoproterenol EC30 counter-screen; hits give high values | AID 647 | hit rate 63% among 2,200 | luminescence at 10 µM;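 active = luminescence in either replicate above plate mean of wells with a partly effective reference agonist dose plus 3 SD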;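 note: isoproterenol raises cAMP through native beta-adrenoceptor Gs so signal bypasses D1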
# * marks the source's active call; other numbers are inactive results; · = no result shown.
SMILES,HePTP inh,D1 mod,PLAP activator,Calb biofilm kill,TNAP act mid DEA,DAT uptake mod,others
Cc1ccc(/C=C2/C(=O)NC(=O)N(c3ccc(Cl)cc3)C2=O)o1,-3.0,·,·,·,·,·,
CCC(=NCCC1=CCCCC1)c1c(O)[nH]c(=O)[nH]c1=O,2.9,5.42*,0.9,-0.4,0.8,-0.414,D1 mod confirm=16104*;D1 ag no DA=1808;Isoprot counter=3944*
COc1ccc(N2C(=O)/C(=C/c3ccc(I)o3)C(=O)NC2=S)cc1,101.0*,·,·,·,·,·,
Cn1c(O)c(/C=C2\C=CC=N2)c(=O)[nH]c1=O,7.8,·,·,·,·,·,
Oc1ccc(Br)cc1CN1CCN(Cc2ccc(F)cc2)CC1,-11.3,·,·,·,·,·,
Cc1ccccc1-n1c(O)c(C=C2C=CC=N2)c(=O)[nH]c1=S,103.4*,·,·,·,·,·,
CC(=O)c1c(O)n(C)c(=S)n(-c2ccccc2)c1=O,1.3,3.1*,1,·,0.9,-0.211,D1 mod confirm=10036*;D1 ag no DA=1820;Isoprot counter=2956
O=C1NC(=S)N(c2ccc(Br)cc2)C(=O)/C1=C/c1ccc(-c2ccccc2C(=O)O)o1,22.2,·,·,·,·,·,
Nc1ccc(Oc2ccc(N)c(N)c2)cc1N,-8.9,·,·,·,·,·,
CC(=NC(C)c1ccccc1)c1c(O)[nH]c(=O)[nH]c1=O (stereo unspecified),·,·,1,·,·,-0.159,
Oc1ccc(/C=N/NP(=S)(c2ccccc2)c2ccccc2)c(O)c1O,·,·,2.4*,·,·,-0.00727,
CCN(CC)Cc1c[nH]c2ccccc12,1.6,-8.36*,0.9,6.2,0.9,-0.175,
Oc1ccc(/C=N/NP(=S)(c2ccccc2)c2ccccc2)cc1O,·,·,0.6,·,·,·,
Fc1ccc(NC2=NCCS2)cc1Cl,2.8,4.06*,1.1,6.3,0.9,0.621,D1 mod confirm=11272*;D1 ag no DA=1372;Isoprot counter=3996
COc1ccccc1NC1=NCCS1,·,·,0.8,6.2,·,0.747,
O=C1NC(=O)C2(Cc3c(nc4ccccn4c3=O)N3CCCCCC32)C(=O)N1Cc1ccccc1 (stereo unspecified),4.0,-0.311,1.7,3.2,0.9,2.47*,
O=[N+]([O-])N=C1NCN(c2ccc(Cl)cc2)CN1,5.6,·,·,·,·,·,
Cn1c(O)c(C(c2ccccn2)c2c(O)n(C)c(=S)n(C)c2=O)c(=O)n(C)c1=S,·,·,1,·,·,·,
COc1ccc(/C=C2\CC3C4CC=C5CC(O)CCC5(C)C4CCC3(C)C2=O)cc1 (stereo unspecified),-2.7,·,·,·,·,·,
Cc1ccc(S(=O)(=O)n2cc(C=C3C(=O)NC(=O)NC3=O)c3ccccc32)cc1,9.7,·,·,·,·,·,
COc1ccc(CNCCc2ccc(Cl)cc2Cl)c(OC)c1,5.7,·,·,·,·,·,
COc1ccc(-c2cc(=O)c3c(OC)c(OC)c(OC)cc3o2)cc1,·,·,·,·,·,4.69*,
O=C(Cn1ncc2c3ccccc3n(Cc3cccc(Cl)c3)c2c1=O)N1CCC2(CC1)OCCO2,-2.4,1.39,1.5,7.8,1,5.98*,
O=C1NC(=O)N(c2ccc(Cl)cc2)C(=O)/C1=C/c1ccc(Br)o1,100.1*,·,·,·,·,·,
CCOC(=O)c1cc(C)n(CCc2cnc[nH]2)c1C,-2.0,·,2.4*,8.8,0.9,-0.548,
O=C1NC(=S)N(c2ccc(F)cc2)C(=O)/C1=C/c1ccc(Br)o1,104.3*,·,·,·,·,·,
O=C1NC(=O)C(=Cc2ccc(-c3ccc(C(=O)O)cc3)o2)C(=O)N1,5.9,·,·,·,·,·,
Oc1c(Br)cc(Br)cc1CN1CCN(Cc2ccccc2)CC1,·,·,2*,5.7,·,0.531,
